Assays:
[1] = target: T1, Inhibitor of nuclear factor kappa-B kinase subunit epsilon (Homo sapiens) (UniProt Q14164); conditions: at 1 µM;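 also: reported values are averaged percent inhibition figures against human IKKε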
T1 sequence (whole entry): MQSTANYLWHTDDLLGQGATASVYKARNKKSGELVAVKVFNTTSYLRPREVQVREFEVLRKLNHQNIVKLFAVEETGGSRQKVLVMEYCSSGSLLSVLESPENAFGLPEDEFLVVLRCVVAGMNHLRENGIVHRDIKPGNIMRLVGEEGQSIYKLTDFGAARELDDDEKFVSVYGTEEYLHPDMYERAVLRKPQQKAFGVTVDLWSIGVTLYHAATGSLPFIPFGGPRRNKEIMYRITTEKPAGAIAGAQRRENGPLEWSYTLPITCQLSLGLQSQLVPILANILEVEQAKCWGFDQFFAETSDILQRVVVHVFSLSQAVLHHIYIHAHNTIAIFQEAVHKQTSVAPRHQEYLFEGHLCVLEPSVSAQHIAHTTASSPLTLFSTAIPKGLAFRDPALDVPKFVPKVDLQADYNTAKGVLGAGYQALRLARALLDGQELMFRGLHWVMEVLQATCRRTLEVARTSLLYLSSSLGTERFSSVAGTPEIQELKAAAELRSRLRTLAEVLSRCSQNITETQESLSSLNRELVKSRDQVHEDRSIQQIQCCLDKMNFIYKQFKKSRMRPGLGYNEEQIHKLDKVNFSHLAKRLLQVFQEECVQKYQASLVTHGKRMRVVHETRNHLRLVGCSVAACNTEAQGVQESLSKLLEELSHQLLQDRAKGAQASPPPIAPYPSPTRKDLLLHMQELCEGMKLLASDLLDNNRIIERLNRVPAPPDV

[2] = target: T2, Serine/threonine-protein kinase Nek1 (Homo sapiens) (UniProt Q96PY6); conditions: at 0.1 µM
T2 sequence (whole entry): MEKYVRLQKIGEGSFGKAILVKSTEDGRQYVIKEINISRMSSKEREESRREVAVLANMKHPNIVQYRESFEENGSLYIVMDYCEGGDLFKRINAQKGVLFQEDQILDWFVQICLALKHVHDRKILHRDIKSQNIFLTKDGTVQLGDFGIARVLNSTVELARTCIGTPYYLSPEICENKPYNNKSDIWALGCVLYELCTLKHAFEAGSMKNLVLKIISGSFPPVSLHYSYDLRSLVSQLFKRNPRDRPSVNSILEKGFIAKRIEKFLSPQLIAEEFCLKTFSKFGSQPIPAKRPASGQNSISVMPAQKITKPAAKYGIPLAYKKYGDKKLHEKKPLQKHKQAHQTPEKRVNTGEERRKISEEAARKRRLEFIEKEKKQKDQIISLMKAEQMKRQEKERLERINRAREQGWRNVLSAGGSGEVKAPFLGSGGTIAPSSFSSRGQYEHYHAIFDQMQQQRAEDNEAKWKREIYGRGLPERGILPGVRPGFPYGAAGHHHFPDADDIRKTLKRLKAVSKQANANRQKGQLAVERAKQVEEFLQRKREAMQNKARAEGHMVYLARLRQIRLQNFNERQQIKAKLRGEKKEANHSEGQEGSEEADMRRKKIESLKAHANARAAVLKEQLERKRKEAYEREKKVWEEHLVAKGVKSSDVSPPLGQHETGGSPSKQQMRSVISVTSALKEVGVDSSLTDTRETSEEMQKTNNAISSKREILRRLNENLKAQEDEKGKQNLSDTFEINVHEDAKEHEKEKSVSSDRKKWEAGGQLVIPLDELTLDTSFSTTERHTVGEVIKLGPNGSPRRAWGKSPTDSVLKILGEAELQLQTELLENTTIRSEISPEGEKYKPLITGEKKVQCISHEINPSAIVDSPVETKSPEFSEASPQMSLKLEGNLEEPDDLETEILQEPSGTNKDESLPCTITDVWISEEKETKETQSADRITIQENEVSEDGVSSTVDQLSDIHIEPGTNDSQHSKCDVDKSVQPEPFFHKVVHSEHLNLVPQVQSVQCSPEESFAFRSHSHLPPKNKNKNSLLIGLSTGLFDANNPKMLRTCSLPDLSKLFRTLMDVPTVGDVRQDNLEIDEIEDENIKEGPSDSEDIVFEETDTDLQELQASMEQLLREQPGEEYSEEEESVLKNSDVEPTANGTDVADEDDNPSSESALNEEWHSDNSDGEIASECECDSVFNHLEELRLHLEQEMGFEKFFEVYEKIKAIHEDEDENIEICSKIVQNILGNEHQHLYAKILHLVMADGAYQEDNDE

[3] = target: T2, Serine/threonine-protein kinase Nek1 (Homo sapiens); conditions: at 1 µM
[4] = target: T3, Serine/threonine-protein kinase Nek2 (Homo sapiens) (UniProt P51955); conditions: at 0.1 µM
T3 sequence (whole entry): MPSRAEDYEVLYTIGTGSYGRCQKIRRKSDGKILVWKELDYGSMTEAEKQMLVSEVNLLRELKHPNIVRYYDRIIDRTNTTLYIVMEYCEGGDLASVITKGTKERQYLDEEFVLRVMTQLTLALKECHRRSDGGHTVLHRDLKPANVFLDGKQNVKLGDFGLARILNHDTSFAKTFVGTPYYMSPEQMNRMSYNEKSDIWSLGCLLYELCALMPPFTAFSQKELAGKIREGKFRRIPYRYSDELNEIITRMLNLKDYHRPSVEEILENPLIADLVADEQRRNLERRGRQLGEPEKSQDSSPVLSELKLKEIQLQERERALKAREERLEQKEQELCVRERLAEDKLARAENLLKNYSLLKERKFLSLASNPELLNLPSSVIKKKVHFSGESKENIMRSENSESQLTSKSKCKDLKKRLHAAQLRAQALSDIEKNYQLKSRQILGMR

[5] = target: T3, Serine/threonine-protein kinase Nek2 (Homo sapiens); conditions: at 1 µM
[6] = target: Serine/threonine-protein kinase Nek6 (Homo sapiens) (UniProt Q9HC98); conditions: at 0.1 µM
[7] = target: Serine/threonine-protein kinase Nek6 (Homo sapiens) (UniProt Q9HC98); conditions: at 1 µM
[8] = target: Serine/threonine-protein kinase Nek7 (Homo sapiens) (UniProt Q8TDX7); conditions: at 0.1 µM
[9] = target: Serine/threonine-protein kinase Nek7 (Homo sapiens) (UniProt Q8TDX7); conditions: at 1 µM
[10] = target: T4, Serine/threonine-protein kinase Nek9 (Homo sapiens) (UniProt Q8TD19); conditions: at 0.1 µM
T4 sequence (whole entry): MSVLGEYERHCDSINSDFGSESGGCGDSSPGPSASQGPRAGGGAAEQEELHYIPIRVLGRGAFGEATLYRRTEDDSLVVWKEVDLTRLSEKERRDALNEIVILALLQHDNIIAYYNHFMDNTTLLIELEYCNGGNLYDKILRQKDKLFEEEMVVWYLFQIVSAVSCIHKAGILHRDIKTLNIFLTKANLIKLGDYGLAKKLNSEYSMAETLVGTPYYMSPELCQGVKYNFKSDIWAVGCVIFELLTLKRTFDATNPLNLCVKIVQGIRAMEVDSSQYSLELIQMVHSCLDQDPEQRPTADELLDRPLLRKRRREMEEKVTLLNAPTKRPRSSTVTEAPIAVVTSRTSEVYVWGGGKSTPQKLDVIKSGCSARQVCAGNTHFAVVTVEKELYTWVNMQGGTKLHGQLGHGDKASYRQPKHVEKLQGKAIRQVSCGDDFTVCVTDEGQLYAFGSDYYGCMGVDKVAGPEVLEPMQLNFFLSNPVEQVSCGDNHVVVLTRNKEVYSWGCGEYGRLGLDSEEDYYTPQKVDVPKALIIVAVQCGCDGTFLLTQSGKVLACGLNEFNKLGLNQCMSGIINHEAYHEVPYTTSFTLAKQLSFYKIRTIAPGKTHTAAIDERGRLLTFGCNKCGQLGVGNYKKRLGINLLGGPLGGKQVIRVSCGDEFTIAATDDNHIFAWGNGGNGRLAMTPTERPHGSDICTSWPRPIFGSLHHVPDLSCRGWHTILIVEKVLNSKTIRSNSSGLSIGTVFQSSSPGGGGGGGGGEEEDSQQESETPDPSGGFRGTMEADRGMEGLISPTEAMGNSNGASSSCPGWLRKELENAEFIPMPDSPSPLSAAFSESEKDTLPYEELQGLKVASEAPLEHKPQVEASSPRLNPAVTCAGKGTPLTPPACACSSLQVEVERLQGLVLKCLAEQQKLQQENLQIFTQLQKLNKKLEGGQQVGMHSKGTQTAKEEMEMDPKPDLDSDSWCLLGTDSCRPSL

[11] = target: T4, Serine/threonine-protein kinase Nek9 (Homo sapiens); conditions: at 1 µM
[12] = target: Serine/threonine-protein kinase PLK1 (Homo sapiens) (UniProt P53350); conditions: at 0.1 µM
[13] = target: Serine/threonine-protein kinase PLK1 (Homo sapiens) (UniProt P53350); conditions: at 1 µM
[14] = target: T5, Dual specificity protein kinase TTK (Homo sapiens) (UniProt P33981); conditions: at 0.1 µM
T5 sequence (whole entry): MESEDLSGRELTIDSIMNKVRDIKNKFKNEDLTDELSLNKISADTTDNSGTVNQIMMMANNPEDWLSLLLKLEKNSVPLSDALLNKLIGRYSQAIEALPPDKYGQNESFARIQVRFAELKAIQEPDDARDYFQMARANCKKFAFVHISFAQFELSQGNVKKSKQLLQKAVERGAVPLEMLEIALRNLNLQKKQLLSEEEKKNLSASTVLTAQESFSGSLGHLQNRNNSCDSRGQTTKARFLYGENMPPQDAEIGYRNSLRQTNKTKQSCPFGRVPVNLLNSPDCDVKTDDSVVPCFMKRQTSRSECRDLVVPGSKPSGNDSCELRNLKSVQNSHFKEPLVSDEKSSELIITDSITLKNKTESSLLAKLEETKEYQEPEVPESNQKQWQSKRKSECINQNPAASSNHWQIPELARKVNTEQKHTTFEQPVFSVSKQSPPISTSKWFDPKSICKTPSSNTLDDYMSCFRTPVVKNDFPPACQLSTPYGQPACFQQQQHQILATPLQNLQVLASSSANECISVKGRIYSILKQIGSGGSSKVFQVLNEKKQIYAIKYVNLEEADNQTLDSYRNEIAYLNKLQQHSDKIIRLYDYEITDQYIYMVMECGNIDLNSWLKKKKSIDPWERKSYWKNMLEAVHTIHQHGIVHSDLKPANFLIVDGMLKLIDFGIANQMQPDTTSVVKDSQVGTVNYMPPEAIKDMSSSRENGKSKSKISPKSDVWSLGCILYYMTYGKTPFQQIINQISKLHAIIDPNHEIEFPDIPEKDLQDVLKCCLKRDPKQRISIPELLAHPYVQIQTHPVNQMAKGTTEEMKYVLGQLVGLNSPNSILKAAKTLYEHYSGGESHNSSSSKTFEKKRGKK

[15] = test system: T6, Receptor-type tyrosine-protein kinase FLT3 (Homo sapiens), P36888 [D835Y]; conditions: at 1 µM
T6 sequence (whole entry): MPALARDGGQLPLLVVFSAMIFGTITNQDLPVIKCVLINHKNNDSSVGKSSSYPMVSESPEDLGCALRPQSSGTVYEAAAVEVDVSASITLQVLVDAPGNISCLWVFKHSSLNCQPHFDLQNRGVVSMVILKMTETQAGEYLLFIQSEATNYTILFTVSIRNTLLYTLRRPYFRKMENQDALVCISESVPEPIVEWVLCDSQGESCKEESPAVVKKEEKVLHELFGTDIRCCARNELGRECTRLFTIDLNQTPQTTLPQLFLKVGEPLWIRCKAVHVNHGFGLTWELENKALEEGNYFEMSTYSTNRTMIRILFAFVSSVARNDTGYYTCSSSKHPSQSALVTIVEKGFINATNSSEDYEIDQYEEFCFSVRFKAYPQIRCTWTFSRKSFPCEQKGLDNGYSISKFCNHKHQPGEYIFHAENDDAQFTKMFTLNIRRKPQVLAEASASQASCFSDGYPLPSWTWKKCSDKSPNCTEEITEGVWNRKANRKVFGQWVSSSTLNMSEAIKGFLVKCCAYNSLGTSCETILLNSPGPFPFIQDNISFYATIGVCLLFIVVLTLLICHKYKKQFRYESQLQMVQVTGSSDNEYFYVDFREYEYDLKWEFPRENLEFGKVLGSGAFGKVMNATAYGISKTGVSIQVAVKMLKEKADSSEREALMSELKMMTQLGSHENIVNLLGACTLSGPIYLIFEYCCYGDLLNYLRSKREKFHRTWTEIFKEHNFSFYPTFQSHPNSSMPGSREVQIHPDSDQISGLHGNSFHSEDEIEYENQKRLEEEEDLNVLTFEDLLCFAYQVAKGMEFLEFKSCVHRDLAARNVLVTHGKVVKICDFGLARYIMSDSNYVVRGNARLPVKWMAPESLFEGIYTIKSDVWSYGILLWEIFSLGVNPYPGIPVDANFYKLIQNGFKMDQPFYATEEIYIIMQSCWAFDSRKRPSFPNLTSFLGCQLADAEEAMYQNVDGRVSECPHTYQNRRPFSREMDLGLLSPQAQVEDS

[16] = target: Vascular endothelial growth factor receptor 3 (Homo sapiens) (UniProt P35916); conditions: at 0.1 µM
[17] = target: Vascular endothelial growth factor receptor 3 (Homo sapiens) (UniProt P35916); conditions: at 1 µM
[18] = target: Macrophage colony-stimulating factor 1 receptor (Homo sapiens) (UniProt P07333); conditions: at 0.1 µM
[19] = target: Macrophage colony-stimulating factor 1 receptor (Homo sapiens) (UniProt P07333); conditions: at 1 µM
[20] = target: Tyrosine-protein kinase Fyn (Homo sapiens) (UniProt P06241); conditions: at 0.1 µM
Tyrosine-protein kinase Fyn (Homo sapiens), sequence (P06241 2-537 limits assumed): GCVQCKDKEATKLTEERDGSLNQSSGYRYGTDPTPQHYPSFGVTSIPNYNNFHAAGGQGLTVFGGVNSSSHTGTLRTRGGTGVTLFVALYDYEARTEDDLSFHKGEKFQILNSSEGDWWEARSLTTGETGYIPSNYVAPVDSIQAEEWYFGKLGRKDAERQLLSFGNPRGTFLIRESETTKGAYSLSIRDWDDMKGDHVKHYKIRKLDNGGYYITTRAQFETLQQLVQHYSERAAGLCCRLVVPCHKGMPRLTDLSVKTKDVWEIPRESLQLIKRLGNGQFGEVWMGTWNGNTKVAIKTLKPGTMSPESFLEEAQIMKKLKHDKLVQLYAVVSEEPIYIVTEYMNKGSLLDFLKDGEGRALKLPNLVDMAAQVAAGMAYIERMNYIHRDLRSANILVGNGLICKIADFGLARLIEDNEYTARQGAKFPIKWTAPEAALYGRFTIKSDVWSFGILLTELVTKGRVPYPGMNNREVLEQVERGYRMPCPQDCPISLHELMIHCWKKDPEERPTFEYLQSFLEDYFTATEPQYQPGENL

Serine/threonine-protein kinase Nek6 (Homo sapiens), sequence (Q9HC98 whole entry): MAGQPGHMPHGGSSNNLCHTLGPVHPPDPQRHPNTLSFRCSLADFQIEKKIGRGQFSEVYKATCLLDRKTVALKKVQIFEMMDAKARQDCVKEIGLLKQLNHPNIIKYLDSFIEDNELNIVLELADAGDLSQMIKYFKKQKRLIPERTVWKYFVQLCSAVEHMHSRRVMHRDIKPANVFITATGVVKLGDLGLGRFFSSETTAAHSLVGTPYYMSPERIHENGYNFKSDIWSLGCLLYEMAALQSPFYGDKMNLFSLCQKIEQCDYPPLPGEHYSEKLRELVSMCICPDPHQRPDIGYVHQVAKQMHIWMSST
Vascular endothelial growth factor receptor 3 (Homo sapiens), sequence (P35916 whole entry): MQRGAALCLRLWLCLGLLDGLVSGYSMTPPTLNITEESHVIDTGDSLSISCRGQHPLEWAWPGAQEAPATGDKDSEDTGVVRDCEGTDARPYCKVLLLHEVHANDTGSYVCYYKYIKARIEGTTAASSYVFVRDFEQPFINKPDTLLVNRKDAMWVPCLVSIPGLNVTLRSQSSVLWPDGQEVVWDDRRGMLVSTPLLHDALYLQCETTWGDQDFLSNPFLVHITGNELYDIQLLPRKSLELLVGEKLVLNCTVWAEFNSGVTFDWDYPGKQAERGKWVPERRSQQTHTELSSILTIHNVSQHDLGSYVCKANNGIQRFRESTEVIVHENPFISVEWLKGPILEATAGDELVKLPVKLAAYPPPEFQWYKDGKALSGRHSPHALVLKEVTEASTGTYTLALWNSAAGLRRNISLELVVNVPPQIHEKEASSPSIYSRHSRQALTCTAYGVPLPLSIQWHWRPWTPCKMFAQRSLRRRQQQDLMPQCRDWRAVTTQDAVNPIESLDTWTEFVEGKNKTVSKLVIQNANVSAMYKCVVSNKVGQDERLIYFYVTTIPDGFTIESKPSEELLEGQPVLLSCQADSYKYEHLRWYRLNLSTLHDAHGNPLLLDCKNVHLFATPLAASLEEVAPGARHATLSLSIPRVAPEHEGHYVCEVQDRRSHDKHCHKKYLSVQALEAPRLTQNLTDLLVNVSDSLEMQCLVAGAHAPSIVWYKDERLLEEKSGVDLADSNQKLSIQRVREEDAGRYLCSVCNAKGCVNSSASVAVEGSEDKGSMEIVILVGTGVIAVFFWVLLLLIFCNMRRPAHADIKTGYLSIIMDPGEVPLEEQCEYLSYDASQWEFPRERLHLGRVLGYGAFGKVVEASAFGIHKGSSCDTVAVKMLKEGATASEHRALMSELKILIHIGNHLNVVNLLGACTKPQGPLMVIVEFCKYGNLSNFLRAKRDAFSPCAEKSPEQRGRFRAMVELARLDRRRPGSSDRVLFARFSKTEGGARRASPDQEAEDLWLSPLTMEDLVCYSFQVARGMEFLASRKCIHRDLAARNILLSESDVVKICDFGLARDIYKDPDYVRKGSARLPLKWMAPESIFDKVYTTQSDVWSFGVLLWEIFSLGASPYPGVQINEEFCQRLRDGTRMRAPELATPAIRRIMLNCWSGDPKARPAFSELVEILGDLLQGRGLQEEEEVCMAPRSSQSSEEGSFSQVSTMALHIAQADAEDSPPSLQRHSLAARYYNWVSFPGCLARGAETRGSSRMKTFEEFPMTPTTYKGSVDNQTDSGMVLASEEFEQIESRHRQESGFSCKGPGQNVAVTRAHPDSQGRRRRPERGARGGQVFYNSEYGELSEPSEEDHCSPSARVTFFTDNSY
Serine/threonine-protein kinase PLK1 (Homo sapiens), sequence (P53350 whole entry): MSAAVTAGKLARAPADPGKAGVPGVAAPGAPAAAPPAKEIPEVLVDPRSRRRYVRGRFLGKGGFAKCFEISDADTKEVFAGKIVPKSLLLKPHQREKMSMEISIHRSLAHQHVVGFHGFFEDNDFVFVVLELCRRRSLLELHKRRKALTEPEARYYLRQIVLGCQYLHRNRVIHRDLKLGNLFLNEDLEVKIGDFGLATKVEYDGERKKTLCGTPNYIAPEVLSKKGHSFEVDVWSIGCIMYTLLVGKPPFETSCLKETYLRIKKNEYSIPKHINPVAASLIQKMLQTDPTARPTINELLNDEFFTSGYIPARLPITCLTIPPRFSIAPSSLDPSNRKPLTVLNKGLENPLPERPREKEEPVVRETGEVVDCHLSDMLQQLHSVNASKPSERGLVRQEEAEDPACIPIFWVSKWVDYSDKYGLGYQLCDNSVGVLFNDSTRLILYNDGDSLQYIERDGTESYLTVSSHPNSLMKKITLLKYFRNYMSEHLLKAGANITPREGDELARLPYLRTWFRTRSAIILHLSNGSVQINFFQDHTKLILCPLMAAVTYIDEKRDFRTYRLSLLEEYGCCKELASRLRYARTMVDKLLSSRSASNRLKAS
Macrophage colony-stimulating factor 1 receptor (Homo sapiens), sequence (P07333 whole entry): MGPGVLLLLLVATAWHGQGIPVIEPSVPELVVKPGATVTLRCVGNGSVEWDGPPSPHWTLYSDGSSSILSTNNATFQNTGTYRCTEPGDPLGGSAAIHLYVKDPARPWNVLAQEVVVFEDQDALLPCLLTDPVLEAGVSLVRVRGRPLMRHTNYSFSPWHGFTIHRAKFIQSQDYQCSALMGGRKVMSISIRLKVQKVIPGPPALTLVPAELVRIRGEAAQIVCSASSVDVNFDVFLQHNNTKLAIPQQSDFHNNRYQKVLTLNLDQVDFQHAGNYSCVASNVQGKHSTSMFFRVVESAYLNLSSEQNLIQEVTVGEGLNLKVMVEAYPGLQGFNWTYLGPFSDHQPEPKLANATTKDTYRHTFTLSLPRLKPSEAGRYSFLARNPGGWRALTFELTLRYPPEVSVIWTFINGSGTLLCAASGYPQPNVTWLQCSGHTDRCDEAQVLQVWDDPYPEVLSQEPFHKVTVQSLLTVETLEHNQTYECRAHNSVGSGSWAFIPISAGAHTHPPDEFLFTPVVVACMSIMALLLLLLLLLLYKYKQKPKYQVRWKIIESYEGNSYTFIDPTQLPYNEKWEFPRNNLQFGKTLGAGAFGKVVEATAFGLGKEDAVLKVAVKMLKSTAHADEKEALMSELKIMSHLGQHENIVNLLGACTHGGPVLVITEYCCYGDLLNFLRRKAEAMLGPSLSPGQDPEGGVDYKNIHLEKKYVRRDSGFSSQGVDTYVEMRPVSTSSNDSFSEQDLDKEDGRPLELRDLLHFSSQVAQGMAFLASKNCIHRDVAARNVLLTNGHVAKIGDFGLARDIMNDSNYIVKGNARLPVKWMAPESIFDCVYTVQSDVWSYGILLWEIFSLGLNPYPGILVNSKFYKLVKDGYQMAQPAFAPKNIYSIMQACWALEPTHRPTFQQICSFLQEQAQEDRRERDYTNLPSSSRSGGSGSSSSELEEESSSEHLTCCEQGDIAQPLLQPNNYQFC
Serine/threonine-protein kinase Nek7 (Homo sapiens), sequence (Q8TDX7 whole entry, looked up): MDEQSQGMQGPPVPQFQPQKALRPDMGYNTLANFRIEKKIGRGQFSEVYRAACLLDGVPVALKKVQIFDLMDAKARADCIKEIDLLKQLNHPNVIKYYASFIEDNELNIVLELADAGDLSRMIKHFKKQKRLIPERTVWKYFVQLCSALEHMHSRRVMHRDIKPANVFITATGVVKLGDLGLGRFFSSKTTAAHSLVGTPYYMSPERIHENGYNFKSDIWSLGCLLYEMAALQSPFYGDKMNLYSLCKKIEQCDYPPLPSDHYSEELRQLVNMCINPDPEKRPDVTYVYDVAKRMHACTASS

SMILES	inhibition [1] [%]	inhibition [2] [%]	inhibition [3] [%]	inhibition [4] [%]	inhibition [5] [%]	inhibition [6] [%]	inhibition [7] [%]	inhibition [8] [%]	inhibition [9] [%]	inhibition [10] [%]	inhibition [11] [%]	inhibition [12] [%]	inhibition [13] [%]	inhibition [14] [%]	inhibition [15] [%]	inhibition [16] [%]	inhibition [17] [%]	inhibition [18] [%]	inhibition [19] [%]	inhibition [20] [%]
CC1=C(C(=O)Nc2ccc3[nH]ncc3c2)C(c2ccc(F)cc2)N=C(c2ccc(C(F)(F)F)nc2)N1 (stereo not given)	3.45	1.75	1.45	3.41	2.65	1.87	-0.45	3.08	2.92	2.7	-1.51	1.85	1.78	3.99	1.9	1.85	0.82	3.03	2.25	4.17
COc1ccccc1-c1cc(/C=C2\C(=O)Nc3ncc(Br)cc32)cc(Br)c1O	12.5	2.67	0.39	6.8	6.16	3.44	0.04	6.5	3.62	3.73	3.53	4.19	9.04	12.7	4.73	1.8	4.28	3.88	7.16	5.35

From ChEMBL document CHEMBL1961873, “Compounds: GSK PKIS; Assays: Nanosyn kinase panel” (2012)
